Test results from ChEMBL document CHEMBL3988442, “University of Dundee, Small-Polar-MMV Screening Library” (2021).

target: Shiga toxin 2 (Escherichia coli O157:H7) (UniProt P09385+P09386); test: E. coli 0.157:H7 Shiga Toxin SOP - stx2 screening assay; format: functional; set-up: scale not given: direction of the effect not stated beside the values; conditions: 30 µM

Structure (SMILES) | Percent Effect [%]
NS(=O)(=O)Cc1ccc(CNC(=O)NCC2CCOC2)cc1 (stereo not given) | 26.9
CCCn1[nH]cc/c1=N\C(=O)CN1CCc2c(nc(C(C)C)n2C)C1 | 1.47
Fc1cccc(-c2nc(CN3CCOC(Cn4cccn4)C3)co2)c1 (stereo not given) | 24.3
CC(C)n1cc(CN2CCCN(C(=O)c3cc(Cl)c[nH]3)CC2)cn1 | 3.9
CC(C)n1ccnc1CN1CCCN(C(=O)CC2C=CCC2)CC1 (stereo not given) | -0.917
CC(OCC(F)(F)F)C(=O)N1CCCCC1 (stereo not given) | -2.39
Cc1oc(C)c(C(=O)N2CCCN(Cc3cscn3)CC2)c1C | 26.2
COc1cccc([C@@H]2CN(C(=O)c3ccc(C)cc3O)C[C@H]2C(=O)O)c1 | -5.94
Cn1cnnc1C1CCCN(C(=O)NCCc2ccccc2F)C1 (stereo not given) | 15.6
Cc1noc2nc(C3CCN(Cc4ccncc4)CC3)cc(C(F)F)c12 | -67.8
CC(=O)Nc1nc(CN2CCCC2c2cnn(C)c2)cs1 (stereo not given) | -28.6
Cc1nnc(CN2CCN(CC(O)c3cccc(F)c3)CC2)n1C (stereo not given) | 18.7
CCc1ncc2c(n1)CN(Cc1nc(-c3ccccn3)no1)CC2 | -30.2
CCN(CC)C(CNS(=O)(=O)c1ccc(C(=O)NC)cc1)c1ccco1 (stereo not given) | -17.4
O=C(NCc1cccnc1-n1cccn1)C1CC(=O)N(CC2CC2)C1 (stereo not given) | 10.1
Cc1cc(NC(=O)NCC2CCOC2)no1 (stereo not given) | -24.3
NCC(=O)N1CCCC(c2cncc(Nc3ncccn3)n2)C1 (stereo not given) | 1.91
Cc1ccc(CC(=O)N2Cc3nccn3CC(Cn3cccn3)C2)cc1 (stereo not given) | -2.6
Cc1ccc(-c2ncc(C(=O)NCCNC(=O)C(C)C)s2)c(C)c1 | 11.7
N#Cc1cc(NC(=O)C2CC=CC2)ccc1N1CCC(O)CC1 | -9.47
